From PubChem BioAssay
Potency and affinity values are given separately. Calls of active or inactive are those of the source. The rule behind the calls is not given here.

target: Plasmodium falciparum protein kinase 6 (PK6, PF3D7_1337100) (UniProt Q8IDW1); assay: PfPK6 kinase inhibitors, biochemical, TCAMS library (AID 1159586); details: recombinant PfPK6, Kinase-Glo ATP depletion luminescence
Sequence (Q8IDW1 1-305): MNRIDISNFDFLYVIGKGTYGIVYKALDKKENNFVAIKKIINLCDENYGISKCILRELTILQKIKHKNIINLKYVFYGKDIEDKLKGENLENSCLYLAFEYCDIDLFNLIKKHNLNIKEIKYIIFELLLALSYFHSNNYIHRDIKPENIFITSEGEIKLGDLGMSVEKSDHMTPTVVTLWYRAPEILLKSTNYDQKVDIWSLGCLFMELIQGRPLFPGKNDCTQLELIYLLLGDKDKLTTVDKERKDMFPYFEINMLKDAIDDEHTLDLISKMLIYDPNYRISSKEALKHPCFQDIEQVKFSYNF

outcome, inactive:
CCCc1cc(Cc2cnc(N)nc2N)ccc1OCCCCCC(=O)O
CC(C)(C)c1nn(-c2ccc(Cl)cc2)c2[nH]c(=O)c(CNC3CCCC3)cc12
O=C(c1ccco1)N1CCN(c2nc(-c3ccc(Cl)cc3)nc3ccccc23)CC1
CC(C)CCN1CCC(Oc2ccc(NC(=O)c3ccccc3)cc2Cl)CC1
COc1cccc(-c2nn(C)c3sc(C(=O)Nc4cccnc4)cc23)c1
Cc1cccc(C)c1C1CCN(C2CCC(NC(=O)/C=C/c3ccccc3)CC2)CC1 (stereo not given)
Cc1ccnc(Nc2nc(-c3ccccn3)cs2)c1
NC1=NC2(CCCCC2)N(OCCCOc2cc(Cl)c(Cl)cc2Cl)C(N)=N1
O=C(NCc1ccc(Cl)cc1)c1ccc(CN2CCCN(Cc3cccc(O)c3)CC2)cc1
CS(=O)(=O)NCCCNCc1ccc(-c2ccc(-c3nc4ccc(C(F)(F)F)cc4[nH]3)s2)cc1
CNC(=S)NCc1cnc2ccccn12
Cn1cnc2nc(NCCc3ccccc3)nc(NCc3cccc4ccccc34)c21
CCOC(=O)c1cn(CC)c2cc(N(C)CCc3ccc(OC)c(OC)c3)c(F)cc2c1=O
Cc1cccc2[nH]c(-c3ccc(-c4cccc(CNCc5cnn(-c6ccccc6)n5)c4)s3)nc12
N=c1c2c(n(Cc3cccc(Cl)c3)c3c1CCC3)CCCC2
O=C(Nc1ccccc1Br)N[C@@H]1CCN(c2ccnc3ccccc23)C1
Cc1[nH]c(C)c(-c2ccc(-c3ccccc3F)nc2)c(=O)c1Br
CC(=O)c1c(Cc2cccc(C(F)(F)F)c2)c[nH]c1C
Cc1cc(NC2CCN(CC3CCCCC3)C2)nc(Nc2ccc(Br)cc2)n1 (stereo not given)
Cc1cccc2c(CON3C(N)=NC(N)=NC3(C)C)cccc12
CCC(CC)(Cc1ccccc1)NC(=O)[C@H](Cc1ccc(OC)c(OC)c1)Nc1ccc(C#N)c2ccccc12
O=C(C=Cc1ccc(Cl)c(Cl)c1)NCCCCCN1CCC(CCNC(=O)/C=C/c2ccccc2)CC1
O=C(Nc1cccc(C(F)(F)F)c1)c1cccc(S(=O)(=O)NC2CCCN(CC3CCCCC3)C2)c1 (stereo not given)
Cc1cc(NC(=O)c2cc(Br)ccc2Cl)n(-c2nc(C)c(C)c(=O)[nH]2)n1
CN(C(=O)/C=C/c1ccccc1F)C1CCN(CCCCCNC(=O)/C=C/c2ccc(Cl)c(Cl)c2)CC1
CC1CN(Cc2ccc(-c3cccc(-c4nc5ccc(F)cc5[nH]4)c3)cc2)CC(C)O1 (stereo not given)
CC(C)C[C@@H](CNC[C@H](CC(C)C)NC(=O)OC(C)(C)C)NC(=O)OC(C)(C)C
CCNC(=O)N[C@@H]1CN[C@@H](C#Cc2cc3c(Nc4ccc(OCc5cccc(F)c5)c(Cl)c4)ncnc3s2)C1
CC(C)N1CCN(C(CN2CCN(CCCOc3ccc4ccccc4c3)CC2)c2ccc(F)cc2)CC1 (stereo not given)
CN(C)C(=NCCCCCCN=C(NC(N)=NCc1ccc(Cl)c(Cl)c1)N(C)C)NC(N)=NCc1ccc(Cl)c(Cl)c1
CCn1c2ccccc2c2cc(C=NNc3cc(C)nc4ccccc34)ccc21
CS(=O)(=O)CCN(CCS(C)(=O)=O)Cc1ccc(-c2ccc3ncnc(Nc4ccc(OCc5cccc(F)c5)c(Cl)c4)c3c2)o1
O=C(NC1CCCC1)c1ccc(N2CCC(NCc3cc4cc(Cl)ccc4[nH]3)CC2)cc1
COc1ccccc1C1CCN(CCN2CCC(NC(=O)c3ccc(-c4ccc(C#N)cc4)cc3)CC2)CC1
O=C(NC1CCN(Cc2ccc(F)cc2)CC1)c1ccc(-c2cccc(C(F)(F)F)c2)s1
O=C(Nc1ccc(Br)cc1)N(CCN1CCOCC1)CC(O)COc1ccc(Cl)c(F)c1 (stereo not given)
NC(=O)c1ccc(NCC(=O)Nc2cccc(-c3cccc(-c4nc5ccc(C(F)(F)F)cc5[nH]4)c3)c2)cc1
CC(=O)Nc1cccc(-c2cn(-c3ccc(OCc4cccc(F)c4)c(Cl)c3)c3ncncc23)c1
CCCc1ccc(NC(=O)c2ccc(CN3CCCN(Cc4cccc(O)c4)CC3)cc2)cc1
Cc1ccc(C)c(NC(=O)Nc2ccc(Nc3nc(C)cc(N4CCOCC4)n3)cc2)c1
